PubChem BioAssay (NCI)
About 79,000 compounds went through this panel and 15% of them were active in at least one assay; those are over-represented in the sample as a whole. A number with no mark means an inactive call. Calls of active or inactive are those of the source. Rule as the data show it: active = growth inhibition above about 70%; inactive = the rest.

Key:
[1] = NCI Yeast Anticancer Drug Screen. Data for the rad50 strain (AID 155);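 also: 0% = growth of vehicle-only cultures of the same strain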; conditions: S. cerevisiae rad50 strain growth inhibition; at 50.0 µM; active compounds read high
In short: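 Vehicle-treated cultures provide the reference for the growth inhibition reported for compound-exposed, repair-deficient yeast.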

[2] = NCI Yeast Anticancer Drug Screen. Data for the mec2-1 strain (AID 157); conditions: S. cerevisiae mec2-1 strain, at 50.0 µM, active compounds read high
In short: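 Each compound was tested on mec2-1 yeast, a strain altered in DNA damage repair or cell cycle control. Growth inhibition is reported relative to vehicle.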

[3] = NCI Yeast Anticancer Drug Screen. Data for the sgs1 mgt1 strain (AID 161);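 also: 0% = growth of cultures given vehicle only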; conditions: S. cerevisiae sgs1 mgt1 strain, at 50.0 µM, active compounds read high
In short: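 Inhibition of yeast growth, normalised to vehicle-treated controls, is reported for a strain bearing genetic alterations in DNA damage repair.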

[4] = NCI Yeast Anticancer Drug Screen. Data for the cln2 rad14 strain (AID 165);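 also: 0% = growth equal to vehicle treated cultures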; conditions: S. cerevisiae cln2 rad14 strain, at 50.0 µM, active compounds read high
In short: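 Test compounds were added to cln2 rad14 yeast cultures; inhibition of growth was then determined by comparison with vehicle treatment.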

[5] = NCI Yeast Anticancer Drug Screen. Data for the bub3 strain (AID 167); conditions: S. cerevisiae bub3 mutant strain, at 50.0 µM, active compounds read high
In short: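 Mutant yeast screening strain plus compound; vehicle-treated cultures serve as the 0% inhibition reference.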

[6] = NCI Yeast Anticancer Drug Screen. Data for the mlh1 rad18 strain (AID 175); conditions: S. cerevisiae mlh1 rad18 strain growth inhibition; at 50.0 µM; active compounds read high
In short: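 Inhibition values reflect reduced growth of mutant yeast versus vehicle-treated controls following compound exposure; the mutations affect DNA damage repair.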

| SMILES | growth inhibition [1] | growth inhibition [2] | growth inhibition [3] | growth inhibition [4] | growth inhibition [5] | growth inhibition [6] |
| --- | --- | --- | --- | --- | --- | --- |
| CC(C)COC(=O)N1N=NC2C3OC(CC3=O)C21 (configuration not stated) | -4.7% | -17.1% | -8.1% | 8.8% | -13.2% | -15.7% |
| Nc1cccc(SC2CC(=O)N(c3ccc4c(c3)OCO4)C2=O)c1 (configuration not stated) | 90.4% (active) | 92.8% (active) | 91.5% (active) | 79.2% (active) | 91.7% (active) | 85.3% (active) |
| S=C=Nc1ccc(CSc2nc3ccccc3[nH]2)cc1 | 0.8% | -9.25% | 12.8% | 2.4% | 9.4% | -11.2% |
| CC(=O)OCC1OC(n2ncnc2CBr)C(OC(C)=O)C(OC(C)=O)C1OC(C)=O (configuration not stated) | 30% | -3.4% | 12.4% | 8.45% | -4.8% | 10.6% |
| O=c1[nH]c2cc(Cl)ccc2nc1/C(=N\Nc1ccccc1)C(O)c1ccc(Cl)c(Cl)c1 (configuration not stated) | 11.6% | -4.8% | -9.55% | 24.4% | 17.1% | 19% |
| O=[N+]([O-])c1ccc(O)c(N=Cc2ccc(C=Nc3cc([N+](=O)[O-])ccc3O)cc2)c1 | -24.9% | -19.8% | -13.8% | 1.2% | -5.1% | -17.6% |
| CCc1nnc(CC)n1NC(=O)Nc1ccc(C)cc1 | -5.1% | -14.5% | -3.75% | 7.05% | -7.65% | 1.25% |
| CC12CCC(CC1C(=O)O)C2 (configuration not stated) | 19.4% | 16.3% | 24.9% | 22.1% | 9.75% | 15.3% |
| CC(=O)OC1COC(N2C(=O)C(=O)c3cc(Br)c([N+](=O)[O-])cc32)C(OC(C)=O)C1OC(C)=O (configuration not stated) | 14.3% | 12.2% | -10.6% | -1.9% | -9.6% | 1.3% |
| Nc1c2cc3ccc2nc2ccc(cc12)OCCOCCOCCOCCOCCOCCO3 | -3.05% | -16.1% | -9.55% | -12% | -0.35% | -21.2% |
| CC1(C(=O)O)CCCC2(C)c3ccc(O)cc3CCC12 (configuration not stated) | 37% | 29.9% | 61.2% | -3% | 61.1% | 45% |
| O=C(NC1(C(=O)Oc2ccc([N+](=O)[O-])cc2)CCCC1)OCc1ccccc1 | 7.25% | 20.2% | 26.1% | 8.85% | -1.7% | 28.9% |
| CCOC(=O)C(C)(C)Oc1ccc2c(C)c(-c3ccc(Cl)cc3)c(=O)oc2c1 | -1.7% | -26.4% | -1.25% | -41.2% | -47.6% | -10.9% |
| O=C1C=C(Oc2ccccc2)C(=O)C=C1Oc1ccccc1 | -8.15% | -3.55% | -27.1% | -23.8% | 14.3% | -11.1% |
| Cc1noc(NS(=O)(=O)c2ccc(NC(=S)/N=C/C(C(=O)c3ccccc3)=C(\O)c3ccccc3)cc2)c1C | 10.7% | 0.55% | 18.7% | -7.4% | -5.15% | 13.7% |
| O=C(O)C(C(=O)O)C(c1cccc([N+](=O)[O-])c1)C(c1ccccc1)[N+](=O)[O-] (configuration not stated) | 52.5% | 18.2% | 45.5% | 12.2% | 22.2% | 37.7% |
| CNC(=O)NC(C)(C)CCCCC(C)(C)NC(=O)NC | 0.5% | 17.3% | 28.3% | -16.9% | -4.65% | 19.8% |
| Cc1ccccc1C(C#N)/C(=N/NC(=O)C(=O)NN)C(=O)Nc1cccc(C(F)(F)F)c1 (configuration not stated) | 34.1% | 10.9% | 14.2% | 23.1% | 0.25% | 21.8% |
| COc1ccc(N=Cc2cc(OC)c(OC)c(OC)c2)cc1 | -12.4% | -9.6% | 1.5% | -3.55% | -12.9% | 0.95% |

| SMILES | growth inhibition [1] | growth inhibition [2] | growth inhibition [3] | growth inhibition [4] | growth inhibition [5] | growth inhibition [6] |
| --- | --- | --- | --- | --- | --- | --- |
| CC(=O)OCCNc1ccccc1 | -5.05% | 0.2% | 10.2% | -5% | -2.75% | 20.3% |
| NCC(=O)NCCC(=O)O | 3.15% | -6.7% | 1.75% | 4.6% | -24.6% | -4.6% |
| c1ccc2nn(C3CCCCO3)nc2c1 (configuration not stated) | -8.05% | -9.85% | -25.9% | -18.1% | 5.65% | -54.6% |
| CSCCC(N)C(=O)NCCS(=O)(=O)O (configuration not stated) | -22.4% | 1% | 14.8% | -8% | 17.1% | 8.25% |
| O=[N+]([O-])c1ccc(N/N=C\C2C=CCCC2)c([N+](=O)[O-])c1 (configuration not stated) | -13.2% | -0.1% | -5.65% | -31.8% | -1.05% | -19.9% |
| COc1ccc2c(c1OC)C(=O)O[C@@H]2[C@H]1c2c(cc3c(c2OC)OCO3)CCN1C | 5.7% | -28.9% | -27.8% | 6.75% | -7.35% | 11.3% |
| Cc1[nH]c2c(C)ccc(C)c2c1CC(=O)O | 29.7% | -15.1% | -40.8% | 17.1% | -24.1% | 10.2% |
| CCCCCC(Nc1nncs1)Nc1nncs1 | -4.2% | -20.5% | 14.9% | 6.1% | 8.4% | 12.6% |
| CCCCCCCCCCCCCCCC[N+](C)(C)CCN=[N+]=[N-] | 99.4% (active) | 99.7% (active) | 99.7% (active) | 99.2% (active) | 99.5% (active) | 99.5% (active) |
| c1ccc(CNCCNCc2ccccn2)nc1 | 25.4% | 7.45% | 16.1% | -61.1% | -1.15% | 16.8% |
| N#CN=C(N)NC(=O)/C=C/C=C/c1ccc(Cl)cc1 | 5.8% | 16.8% | 0.8% | 9.8% | 38% | 24.8% |
| CCC1c2c(cc(=O)[nH]c2O)C(=O)N1C (configuration not stated) | 9.5% | -4.75% | 3.95% | -9.15% | -0.8% | 0.55% |
| O=C(NC(CSC(=O)c1ccccc1)C(=O)O)c1ccccc1 (configuration not stated) | 3.2% | -8.5% | -2.6% | -22.1% | 6.8% | 7.45% |
| CN(C)Cc1cc(C(C)(C)C)ccc1-c1ccc(C(C)(C)C)cc1CN(C)C | -42.4% | -17.6% | -39.5% | 12.6% | -31.2% | -30.9% |
| COc1ccc(C(O)(CCN2CCOCC2)c2ccc3c(c2)OCO3)cc1 (configuration not stated) | -8.4% | 9.2% | -7.7% | -47.4% | 8.6% | -0.3% |
| C1CCC(c2nn[nH]n2)CC1 | 2.3% | -7.05% | 3.25% | 11.7% | 8.05% | 1% |
| Cc1cc(C23OC4COC(C)(C)OC4C2OC(C)(C)O3)nc2ccccc12 (configuration not stated) | -1.35% | 13.6% | 18.6% | -22.1% | 13.1% | 23.6% |
| O=C1c2ccccc2C(=O)C1(Cl)C(Cl)c1ccc([N+](=O)[O-])cc1 (configuration not stated) | 99.3% (active) | 98.9% (active) | 99.6% (active) | 99.1% (active) | 99.3% (active) | 99.5% (active) |
